Results reported in PubChem BioAssay.

system: Chordin-like protein 2 (CHRDL2); test: CHRDL2 small-molecule binders, primary screen, biochemical, small-molecule microarray, 635 nm fluorescence (AID 1126); conditions: small-molecule microarray binding, fluorescence 635 nm; higher = more signal;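 also: printed compound slides probed with Chrdl2 protein at 4 µg/mL for 1 h at 4 C; score merges 667 nm emission intensity with signal to noise over three replicate slides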

Row | Structure (SMILES) | composite z-score
1 | C[C@@H]1ON(c2ccccc2)[C@H](c2ccccc2)[C@H]1C(=O)N1C(=O)OC[C@H]1Cc1ccccc1 | 0.447
2 | COCCCNC(=O)[C@@H]1c2ccccc2C(=O)N(c2ccc(C)cn2)[C@H]1c1ccc(CO)cc1 | -2.03
3 | CC(=O)NCCCC[C@@H]1NC(=O)[C@H]2C[C@@H](C(=O)NCCCCCN)[C@@H](c3cccc(OCCO)c3)N2C1=O | 0.218
4 | C=CCOC(=O)[C@@H]1[C@H]2C(=O)O[C@H](c3ccccc3)[C@H](c3ccccc3)N2[C@H](c2ccc(OCCOC(=O)[C@H]3C[C@H]4C(=O)N[C@@H](Cc5ccccc5)C(=O)N4[C@H]3c3cccc(OCCO)c3)cc2)[C@@]12C(=O)Nc1ccc(I)cc12 | 1
5 | O=C(Nc1cc(Br)ccc1C(=O)NCc1cccc(O)c1)c1ccccc1 | 0.279
6 | CC(C)CCC[C@@H](C)[C@H]1CC[C@@]2(C)C3=C(CC[C@]12C)[C@@]1(C)CC[C@H](OC(=O)C(C)(C)C)C(C)(C)C1CC3 (stereo not given in full) | 0.547
7 | COC(=O)[C@@]1(Cc2ccccc2)[C@H]2c3cc(C(=O)N(C)C)n(Cc4ccc(O)c(OC)c4)c3C[C@H]2CN1C(=O)c1ccccc1 | -0.629
8 | CC(C)C[C@H]1NC(=O)[C@H](C)NC(=O)[C@@]23C(=O)N[C@@H](Cc4ccccc4)C2[C@H](C)[C@@]2(C)O[C@H]2C3/C=C/C/C=C\CNC1=O (stereo not given in full) | 0.409
9 | NCCCCCCNC(=O)[C@H]1C[C@H]2C(=O)N3CCC[C@H]3C(=O)N2[C@H]1c1ccc(O)cc1 | 0.777
10 | COC(=O)C(CC#Cc1ccc2c(c1)[C@]1(C(=O)N2)[C@H](c2ccc(OCCO)cc2)N2[C@H](c3ccccc3)[C@H](c3ccccc3)OC(=O)[C@H]2[C@@H]1C(=O)O)C(=O)OC | 0.368
11 | O=C1O[C@H](c2ccccc2)[C@H](c2ccccc2)N2[C@H]1[C@@H](C(=O)N1CCN(c3ncccn3)CC1)[C@]1(C(=O)Nc3ccc(C#CCCO)cc31)[C@H]2c1ccc(OCCO)cc1 | 0.944
12 | NC(=O)NCC#Cc1ccc2c(c1)[C@]1(C(=O)N2)[C@H](c2ccc(OCCO)cc2)N2[C@H](c3ccccc3)[C@H](c3ccccc3)OC(=O)[C@H]2[C@@H]1C(=O)N1CCCCCCC1 | 1.13
13 | CN(C)C(=O)[C@@]1(CCS(=O)(=O)c2ccccc2)N=C(c2ccc(OCCCO)cc2)O[C@H]1c1ccccc1CN=[N+]=[N-] | 0.205
14 | COc1ccc(CCNC(=O)[C@@H]2c3ccccc3C(=O)N(Cc3ccccc3C(F)(F)F)[C@H]2c2ccc(CO)cc2)cc1 | -1.34
15 | O=C1O[C@H](c2ccccc2)[C@H](c2ccccc2)N2[C@H]1[C@@H](C(=O)NC[C@H](O)c1ccccc1)[C@]1(C(=O)Nc3ccccc31)[C@H]2c1ccccc1OCCO | 0.0939
16 | C=C(CCCC)/C(=C/C[C@H](OC(=O)c1ccncc1)c1ccc(CO)o1)c1cc(C(=O)OC)ccc1OC | 0.487
17 | CCCCCCCCCCC(O)C1C=CC2C(=O)NC(=O)C2N1Nc1ccccn1 (stereo not given) | -0.9
18 | COC(=O)[C@@]1(Cc2ccc(OC)cc2)[C@H]2c3cc(C(=O)N4CCCC4)n(Cc4ccc(C)o4)c3C[C@H]2CN1C(=O)c1ccccc1 | -0.425

Row | Structure (SMILES) | composite z-score
19 | C=C(/C(=C/C[C@@H](OC(=O)c1ccncc1)c1cccc(OCCO)c1)c1cc(C(=O)OC)ccc1OC)C(C)C | 0.859
20 | CCOC(=O)C[C@H]1[C@H](OC(=O)Cc2ccc3c(c2)OCO3)[C@@H](NC(=O)c2ccccc2)c2cc(OCCCO)ccc2N1C(=O)c1ccccc1 | 0.434
21 | CCCC=C(CCC)[C@@H](NS(=O)(=O)c1ccccc1)c1ccc(C(F)(F)F)cc1 | 0.24
22 | C=C[C@H](C)[C@H](OC(=O)Nc1ccc(SC)cc1)c1ccc(O)c2ccccc12 | -0.0707
23 | CC1(C)[C@@H]2CC(C(O)C3C=CC4C(=O)N(c5ccccc5)C(=O)C4N3Nc3ccccc3F)=C[C@@H]1C2 (stereo not given in full) | 0.0364
24 | COC(=O)c1ccc(OC)c(/C=C\CC(CCc2ccccc2)OC(=O)c2ccncc2)c1 (stereo not given) | 1.52
25 | O=C1C2C=CC(C(O)c3ccc(Br)cc3)N(Nc3ccccc3)C2C(=O)N1c1ccccc1 (stereo not given) | 0.527
26 | COCCOC(=O)N1C(=O)[C@@]2(c3cc(C#Cc4ccc(OC)cc4)ccc31)[C@H](C(=O)N1CCc3cc(OC)c(OC)cc3C1)[C@H]1C(=O)O[C@H](c3ccccc3)[C@H](c3ccccc3)N1[C@@H]2c1ccc(OCCO)cc1 | 0.598
27 | C=CCC(OC(C)=O)[C@@H]1[C@@H](N(Cc2ccc(-c3cccc(C(F)(F)F)c3)o2)C(=O)c2cccc3ccccc23)c2cc(OCCCO)ccc2N1C(=O)c1ccc(-c2ccccc2)cc1 (stereo not given in full) | 0.634
28 | CCCN1C(=O)[C@@]2(Cc3ccccc3)N=C(c3ccc(OCCCO)cc3)O[C@H]2c2ccccc21 | 0.804
29 | O=C1c2ccccc2[C@](Cc2ccccc2I)(C(=O)NCC(F)(F)F)[C@H](c2ccc(CO)cc2)N1Cc1ccccc1 | -0.213
30 | COc1ccc([Si](C)(C)[C@@H]2[C@@H](CC(=O)N(CCO)Cc3ccccc3)O[C@]3(C(=O)N(C)c4c(Br)cc(C)cc43)[C@H]2C)cc1 | 1.4
31 | CCOC(=O)C[C@H]1[C@H](OC(=O)Cc2ccc3c(c2)OCO3)[C@@H](NC(=O)c2ccccc2)c2cc(OCCCO)ccc2N1C(=O)c1ccc2ccccc2n1 | 0.127
32 | COC(=O)[C@]1(Cc2ccccc2CN=[N+]=[N-])N=C(c2ccc(OCCCO)cc2)O[C@@H]1c1ccccc1 | -0.928
33 | CN(C)CCCC[C@@H]1NC(=O)[C@H]2C[C@@H](C(=O)NCCCCCCNC(=O)CS)[C@@H](c3ccc(O)cc3)N2C1=O | -0.0412
34 | O=C(O)[C@]1(CCS(=O)(=O)c2ccccc2)N=C(c2ccc(OCCCO)cc2)O[C@@H]1c1ccccc1 | -0.0616
35 | C=CCC(OC(C)=O)[C@@H]1[C@@H](N(Cc2cccc3ccccc23)C(=O)c2ccc(C)cc2)c2cc(OCCCO)ccc2N1C(=O)c1ccc2ccccc2c1 (stereo not given in full) | 0.224
